Source: PubChem (The Scripps Research Institute Molecular Screening Center)
hgDAF12 agonist = agonists of H. glycines DAF-12 nuclear receptor; HEK293 GAL4-hgDAF12 UAS-luciferase reporter, agonist luminescence; normalized to butyrate control; activation, % at 6.8 µM; 370,000 tested, 1.8% active; AID 687014;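 active = activation above a cutoff set at the mean of all screened compounds plus 3 SD, cut at about 10% in these data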;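 note: 0% = DMSO wells and 100% = sodium butyrate wells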
ssDAF-12 act = activators of S. stercoralis DAF-12 nuclear receptor. HEK293 ssDAF-12/GRIP1 lit1-tk-luc reporter, luminescence; % of 3 µM dafachronic acid response. activation, % at 6.8 µM. 370,000 tested, 1% active. AID 652126;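 active = activation above the mean over all tested compounds plus 3 SD, cut at about 0.9% in these data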;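 note: 0% = DMSO-only wells and 100% = 3 µM delta7-dafachronic acid wells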
SMARCA2 activ = activators of SMARCA2 function; MG213 cells, MMTV-luciferase reporter, dexamethasone, overnight; activation, % at 9.1 µM; 370,000 tested, 1% active; in the data active = activation above about 7.8%;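 note: 0% = vehicle wells and 100% = reference activator wells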
hcDAF12 agonist = activates DAF-12 receptor from parasite H. contortus; HEK293 hcDAF-12 lit1-tk-luc reporter, luminescence; 0% DMSO, 100% Δ7-dafachronic acid; activation, % at 6.8 µM; 370,000 tested, 1.4% active;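 active = activation above the mean of all tested compounds plus 3 SD, cut at about 5.5% in these data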;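 note: 100% = response to 3 µM Δ7-dafachronic acid high control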
DAX1 StAR inh = blocks DAX1 repression of SF-1 activated StAR promoter; AID 652010; 370,000 tested, 1.1% active; inhibition, % at 6.8 µM; HEK293T StAR-luciferase reporter, SF-1/DAX-1 repression relief;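 active = inhibition above the mean over all tested compounds plus 3 SD, cut at about 3.6% in these data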;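 note: 0% = DAX-1 cells with DMSO and 100% = cells lacking DAX-1 with DMSO; higher inhibition means more luminescence from relief of DAX-1 repression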
* marks the source's active call; other numbers are inactive results. A selection: hits, their analogues and other compounds. The true share with any hit is near 4.2%.

What do the screens show for `Cc1cccc(-n2ncc3c(NCc4ccc5c(c4)OCO5)ncnc32)c1`?
hgDAF12 agonist: 0; ssDAF-12 act: -1; SMARCA2 activ: 7; hcDAF12 agonist: 0; DAX1 StAR inh: -1

What do the screens show for `Fc1ccc(-n2nnc(-c3ccccc3Cl)n2)cc1`?
hgDAF12 agonist: 0; ssDAF-12 act: -2; SMARCA2 activ: 0; hcDAF12 agonist: -2; DAX1 StAR inh: -1

What do the screens show for `Cc1sc2ccccc2c1CNC[C@H]1O[C@@H](n2cnc(C(N)=O)n2)[C@H](O)[C@@H]1O`?
hgDAF12 agonist: -3; ssDAF-12 act: 1.0*; SMARCA2 activ: -2; hcDAF12 agonist: -1; DAX1 StAR inh: 1

What do the screens show for `C=CCN(C(=O)[C@@H](CCCC)[C@@H](O)c1ccc2ccccc2c1)c1ccccc1`?
hgDAF12 agonist: 2; ssDAF-12 act: -1; SMARCA2 activ: -2; hcDAF12 agonist: 2; DAX1 StAR inh: -1

Results for CC(=O)c1cccc(Nc2ccc(-c3ccccc3F)nn2)c1 ?
hgDAF12 agonist: 9; ssDAF-12 act: -1; SMARCA2 activ: -1; hcDAF12 agonist: 4; DAX1 StAR inh: 3.8*

What do the screens show for `CCOc1ccc(C(=O)Nc2cc(C)ccn2)cc1`?
hgDAF12 agonist: 7; ssDAF-12 act: 1; SMARCA2 activ: 2; hcDAF12 agonist: 4; DAX1 StAR inh: 3.6*

How did Cc1ccccc1CN1CCCCC(NC(=O)c2ccc(F)cc2F)C1=O (stereo not drawn) do in these assays?
hgDAF12 agonist: 0; ssDAF-12 act: -1; SMARCA2 activ: -2; hcDAF12 agonist: -2; DAX1 StAR inh: -2

Results for O=C(OCC(=O)N1CCOCC1)c1ccccc1Br ?
hgDAF12 agonist: 1; ssDAF-12 act: 0; SMARCA2 activ: 0; hcDAF12 agonist: 0; DAX1 StAR inh: 0

How did O=C(CCNC(=O)c1ccco1)Nc1nc(-c2ccccc2)cs1 do in these assays?
hgDAF12 agonist: 9; ssDAF-12 act: 1.0*; SMARCA2 activ: 6; hcDAF12 agonist: 6.4*; DAX1 StAR inh: 0

What do the screens show for `Fc1ccccc1-c1nc(-c2ccncc2)no1`?
hgDAF12 agonist: 10; ssDAF-12 act: 1.1*; SMARCA2 activ: 6; hcDAF12 agonist: 4; DAX1 StAR inh: 1

What do the screens show for `COc1ccc(Nc2nc(-c3ccccc3)c3ccccc3n2)cc1`?
hgDAF12 agonist: 0; ssDAF-12 act: -1; SMARCA2 activ: -3; hcDAF12 agonist: 2; DAX1 StAR inh: 0

What do the screens show for `OC(c1ccco1)c1nc(-c2cccs2)cs1` (stereo not drawn)?
hgDAF12 agonist: 5; ssDAF-12 act: 1.4*; SMARCA2 activ: 0; hcDAF12 agonist: 5.8*; DAX1 StAR inh: 1

Results for CCCCNC(=O)C[C@H]1C[C@@]2(C(=O)OC)C(=C[C@H](COCc3ccccc3)O[C@@H]2C)N(CCC2=CCCCC2)C1=O ?
hgDAF12 agonist: 0; ssDAF-12 act: -1; SMARCA2 activ: -2; hcDAF12 agonist: 1; DAX1 StAR inh: 1

What do the screens show for `CCN(C(=O)[C@H]1CC(=O)O[C@@H]1c1ccccc1)c1ccccc1`?
hgDAF12 agonist: -4; ssDAF-12 act: -1; SMARCA2 activ: -4; hcDAF12 agonist: 1; DAX1 StAR inh: 0

How did Cc1c(NC2=C(Cl)C(=O)N(c3ccccc3)C2=O)c(=O)n(-c2ccccc2)n1C do in these assays?
hgDAF12 agonist: 0; ssDAF-12 act: 0; SMARCA2 activ: -2; hcDAF12 agonist: 3; DAX1 StAR inh: 0

Results for COc1ccc(-c2nc(-c3cccnc3)no2)cc1OC ?
hgDAF12 agonist: 2; ssDAF-12 act: -1; SMARCA2 activ: -2; hcDAF12 agonist: 0; DAX1 StAR inh: 0

Results for CCc1cc2c(=O)c(-c3cscn3)coc2cc1O ?
hgDAF12 agonist: 11*; ssDAF-12 act: 1.0*; SMARCA2 activ: 6; hcDAF12 agonist: 5.7*; DAX1 StAR inh: 1

How did Fc1ccc(-c2nc3ccc(Cl)cn3c2Cc2ccccc2)cc1 do in these assays?
hgDAF12 agonist: 6; ssDAF-12 act: -1; SMARCA2 activ: -2; hcDAF12 agonist: 0; DAX1 StAR inh: 1

What do the screens show for `Cc1ccc(C(=O)/C=C2\NCC(C)NC2=O)cc1` (stereo not drawn)?
hgDAF12 agonist: 9; ssDAF-12 act: 0; SMARCA2 activ: 0; hcDAF12 agonist: 5; DAX1 StAR inh: 2

What do the screens show for `COc1ccc(CNC(=O)c2cccc(N3CCCC3=O)c2)cc1`?
hgDAF12 agonist: 2; ssDAF-12 act: 1.2*; SMARCA2 activ: -3; hcDAF12 agonist: -2; DAX1 StAR inh: 0

Results for CCCCN(C=O)c1c(CC)nc2c(OCC(=O)c3ccc(F)cc3)cccn12 ?
hgDAF12 agonist: 1; ssDAF-12 act: -1; SMARCA2 activ: 7.9*; hcDAF12 agonist: 0; DAX1 StAR inh: 0

Results for COc1ccc(OCC(=O)Nc2c(C)ccc3nsnc23)cc1 ?
hgDAF12 agonist: -2; ssDAF-12 act: -1; SMARCA2 activ: -3; hcDAF12 agonist: -2; DAX1 StAR inh: -3

Results for Cc1ccc(NC(=O)C2CC(=O)Nc3nncn32)cc1 (stereo not drawn) ?
hgDAF12 agonist: 3; ssDAF-12 act: 8.3*; SMARCA2 activ: 1; hcDAF12 agonist: 2; DAX1 StAR inh: 0

What do the screens show for `O=C(Oc1ccc(-c2cnc3ccccc3n2)cc1)c1ccco1`?
hgDAF12 agonist: 10; ssDAF-12 act: 0; SMARCA2 activ: 5; hcDAF12 agonist: 5.6*; DAX1 StAR inh: 3

How did CC(=O)Nc1ccc2c(c1)C(=Nc1ccccc1)c1ccccc1-2 do in these assays?
hgDAF12 agonist: 2; ssDAF-12 act: -1; SMARCA2 activ: 0; hcDAF12 agonist: -2; DAX1 StAR inh: -1

How did O=c1c(-c2ccccc2)n[nH]c2ccccc12 do in these assays?
hgDAF12 agonist: 11*; ssDAF-12 act: 1; SMARCA2 activ: 6; hcDAF12 agonist: 5; DAX1 StAR inh: 2

How did CCCCOC(=O)CCN1C(=O)/C(=C/c2ccccc2)SC1=S do in these assays?
hgDAF12 agonist: -1; ssDAF-12 act: -1; hcDAF12 agonist: 2

Results for Cc1nn(Cc2ccccc2)c(Cl)c1C(=O)NCCc1ccccc1 ?
hgDAF12 agonist: 11*; ssDAF-12 act: 1; SMARCA2 activ: 7; hcDAF12 agonist: 2; DAX1 StAR inh: 3.8*

Results for c1ccc(SCCCCNC2CCCC2)cc1 ?
hgDAF12 agonist: 1; ssDAF-12 act: 1.7*; SMARCA2 activ: -3; hcDAF12 agonist: 1; DAX1 StAR inh: 1

How did COc1ccccc1Nc1cc2cc(Br)ccc2c(=O)[nH]1 do in these assays?
hgDAF12 agonist: 2; ssDAF-12 act: 0; SMARCA2 activ: -1; hcDAF12 agonist: 6.2*; DAX1 StAR inh: 0

Results for CC(C)(C)OC(=O)N1CCC(N[C@@H](Cc2c[nH]c3ccccc23)C(=O)NCCc2c[nH]c3ccccc23)(C(=O)NC2CCCCC2)CC1 ?
hgDAF12 agonist: 0; ssDAF-12 act: -1; hcDAF12 agonist: 4
